# Results as given in publication PMC4336329 (PLoS ONE, 2015).
# Out of some 310,000 compounds screened, about 14,000 (4.5%) showed an effect of 50% or more. The effect is printed as a negative number. This excerpt belongs to a sample that is enriched for strong results.
# Molecular target: human ether-à-go-go-related gene (hERG) potassium channel (human, UniProt Q12809)
# Assay: primary screen, population patch clamp on CHO cells stably expressing hERG; higher = less effect of the substance
# 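Also: peak tail current of the secondary pulse compared with the same well before compound.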
# human ether-à-go-go-related gene (hERG) potassium channel, sequence (Q12809 whole entry, looked up): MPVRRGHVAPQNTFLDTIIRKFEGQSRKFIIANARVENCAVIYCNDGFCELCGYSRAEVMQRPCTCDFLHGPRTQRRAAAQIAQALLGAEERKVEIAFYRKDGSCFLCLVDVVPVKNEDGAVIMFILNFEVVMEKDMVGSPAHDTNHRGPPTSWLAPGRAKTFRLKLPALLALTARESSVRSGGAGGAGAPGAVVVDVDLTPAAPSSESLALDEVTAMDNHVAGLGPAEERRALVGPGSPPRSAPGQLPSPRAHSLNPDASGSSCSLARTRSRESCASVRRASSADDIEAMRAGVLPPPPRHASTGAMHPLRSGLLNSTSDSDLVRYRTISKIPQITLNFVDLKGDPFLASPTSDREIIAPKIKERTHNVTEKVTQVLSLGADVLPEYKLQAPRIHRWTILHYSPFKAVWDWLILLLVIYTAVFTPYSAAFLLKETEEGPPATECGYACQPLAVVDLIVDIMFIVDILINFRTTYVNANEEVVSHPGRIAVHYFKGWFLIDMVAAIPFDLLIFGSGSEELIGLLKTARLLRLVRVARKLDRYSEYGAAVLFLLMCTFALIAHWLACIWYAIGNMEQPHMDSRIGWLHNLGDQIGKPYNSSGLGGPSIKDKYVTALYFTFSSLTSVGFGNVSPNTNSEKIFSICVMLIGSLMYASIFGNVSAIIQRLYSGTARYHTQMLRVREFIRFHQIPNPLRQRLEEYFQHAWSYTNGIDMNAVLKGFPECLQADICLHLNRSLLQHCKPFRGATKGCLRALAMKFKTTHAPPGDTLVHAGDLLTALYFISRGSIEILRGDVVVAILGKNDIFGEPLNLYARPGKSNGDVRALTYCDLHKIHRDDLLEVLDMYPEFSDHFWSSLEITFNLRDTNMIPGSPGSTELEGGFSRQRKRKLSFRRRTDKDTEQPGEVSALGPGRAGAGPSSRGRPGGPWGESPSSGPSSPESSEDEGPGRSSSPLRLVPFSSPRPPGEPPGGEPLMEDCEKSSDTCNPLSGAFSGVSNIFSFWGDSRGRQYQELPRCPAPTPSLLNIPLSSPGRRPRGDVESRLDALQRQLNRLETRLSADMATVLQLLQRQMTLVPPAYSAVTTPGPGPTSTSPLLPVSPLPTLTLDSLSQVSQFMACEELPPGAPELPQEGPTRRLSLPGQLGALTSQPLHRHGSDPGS
row,SMILES,"hERG current change (%, negative = inhibition) at 10uM"
1,CCOC(=O)CSc1nsc(SCC(=O)OCC)c1C#N,-55.7%
2,COc1ccccc1CNS(=O)(=O)c1ccc(Cl)s1,-6.4%
3,COc1ccc(OC)c(NC(=O)CSc2nnc(-c3ccco3)o2)c1,-15.7%
4,Nc1nc(N)nc(-c2cc(C(F)(F)F)ccc2Cl)n1,11.9%
5,Cc1nc2n(c(=O)c1CCN1CCC(c3noc4cc(F)ccc34)CC1)CCCC2,-68%
6,Cl.O=C(CN1CCC(NC(=O)c2ccccc2Cl)CC1)NCc1ccco1,-2.98%
7,Cc1cc(=O)oc2ccc(OCC(=O)N(Cc3ccc(F)cc3)Cc3ccco3)cc12,-58.8%
8,O=C(c1ccccc1C(=O)N1CCN(c2ccc(F)cc2)CC1)N1CCN(c2ccc(F)cc2)CC1,-73.8%
9,CC(=O)c1cccc(OCc2cc(C(=O)NC3CCN(Cc4ccccc4)CC3)no2)c1,-62.9%
10,O=C(NC1CCN(Cc2ccccc2)CC1)c1ccccc1Cl,1.15%
11,CCOC(=O)CCNC(=O)N1CCCC(N(C)CCc2ccccc2)C1 (centres unmarked),-49.4%
12,COCCN=C1NN=C(c2ccc(C)c([N+](=O)[O-])c2)CS1,11.7%
13,COc1cc(OC)cc(C(=O)N2CCCC(c3nc(-c4ccc(C)o4)no3)C2)c1 (centres unmarked),-9.35%
14,CCOC(=O)N1CCN(Cc2nc(N)nc(Nc3ccc(OC)cc3)n2)CC1,-62.4%
15,N#CC1=C(c2ccc(-c3ccccc3)cc2)COC1=O,-15.1%
16,O=C(CN1CCCCCC1)Nc1ccccc1F.O=C(O)C(=O)O,9.38%
17,CCOC(=O)Cn1c2c(c(-c3ccccc3OC)cc1=O)CCCC2,2.38%
18,c1ccc2c(C3=NNC(=NC4CC4)SC3)c[nH]c2c1,-20.1%
19,Cc1ccc(CNC(=O)C2CCC(=O)N(CCc3ccc(Cl)cc3)C2)cc1 (centres unmarked),-40.2%
20,O=C(c1ccccc1NS(=O)(=O)c1ccc(F)cc1)N1CCCCC1,-4.35%
21,Cc1cc([N+](=O)[O-])nn1CC(=O)NCc1ccccc1,24.2%
22,CC(C)(C)c1cc(CCC(=O)Nc2ccncc2)cc(C(C)(C)C)c1O,-16.6%
23,C/C(=N\NC(=O)COc1ccccc1F)c1cc2ccccc2o1,3.99%
24,O=c1[nH]c(O)c(C=Nc2ccc(F)c(Cl)c2)c(=O)[nH]1,7.3%

row,SMILES,"hERG current change (%, negative = inhibition) at 10uM"
1,COc1ccc(C(=O)/C=C/c2cn(CC(O)CN3CCOCC3)c3ccccc23)cc1 (centres unmarked),3.55%
2,CC(=O)Nc1nonc1-c1nc2ccccc2n1Cc1ccccc1,13.2%
3,CC(/C=N/n1c(-c2cc(C)[nH]n2)n[nH]c1=S)=C\c1ccccc1,14.7%
4,Cc1cc(N2CCN(S(=O)(=O)c3ccc(C)c(C)c3)CC2)c2ccccc2n1,-64.6%
5,O=C(NC1CCCCC1)c1ccc(OC2CCN(Cc3ccccn3)CC2)cc1,-16%
6,Cc1csc(NC(=O)CSc2nnc(-c3ccoc3C)n2C(C)c2ccccc2)n1 (centres unmarked),-74.1%
7,COc1cccc(CCC(=O)N(C)C2CCCN(Cc3ccccc3F)C2)c1 (centres unmarked),-0.453%
8,O=C(OCCN1C(=O)c2ccccc2C1=O)C1CCN(S(=O)(=O)c2cccs2)CC1,-31.9%
9,CCCCN(C)CCn1c(=S)[nH]c2cc(OCC)c(OCC)cc2c1=O,-55.8%
10,O=C(NCc1cccnc1)c1ccccc1NS(=O)(=O)c1ccc(F)cc1F,9.6%
11,Cc1cc(NC(=O)c2sc(Nc3ccc(F)cc3)nc2N)no1,20%
12,OCCC1CN(Cc2ccc(Oc3ncccn3)cc2)CCN1Cc1ccc(F)c(F)c1 (centres unmarked),-23.6%
13,CC(=O)N1CCC(N2CCN(c3ccccc3F)CC2)CC1,0.444%
14,CC(=O)O[C@@H]1/C=C/[C@](C)(O)C[C@@H](C)C/C=C/[C@H]2[C@@H]3O[C@]3(C)[C@@H](C)[C@H]3[C@H](Cc4ccccc4)NC(=O)[C@@]312,16%
15,Cn1c(SCc2c(Cl)cccc2Cl)nnc1-c1ccc2nonc2c1,-55.1%
16,O=C(C1=C[C@@H](C2CC2)C[C@@H](OCCCCO)O1)N1CCN(Cc2ccccc2)CC1,0.7%
17,CCOc1ccc(N2CC(C(=O)N3CCCCCC3)CC2=O)cc1 (centres unmarked),-7.34%
18,CCN1CCN(CCNC(=O)c2ccc(CS(=O)(=O)c3c(Cl)cccc3Cl)o2)CC1,-8.19%
19,CCN1CCN(C2CCCCC2NS(=O)(=O)c2ccc(Cl)cc2)CC1 (centres unmarked),-61.8%
20,O=C(COc1ccccc1Cl)NNC(=O)c1ccc(-n2cncn2)c([N+](=O)[O-])c1,10.9%
21,CC(C)c1ccc(N(CC(=O)NC(C)(C)C)C(=O)CCC(=O)Nc2nccs2)cc1,2.7%
22,COc1ccc(S(=O)(=O)N2CCN(C(c3ccccc3)c3ccccc3)CC2)cc1NC(C)=O,21.2%
23,Cc1ccc(C(=O)NCc2ccncc2)cc1S(=O)(=O)N1CCCCC1,-30.5%
